Most compounds without a hit are left out; they make up all but 2.3% or so of the library.
Gli-Sufu antag = antagonists of Gli-Sufu signaling | Sufu-KO-LIGHT fibroblasts, Gli luciferase reporter luminescence | inhibition, % at 5 µM | 340,000 tested, 0.74% active | AID 588413;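 active = inhibition above about 55%, limit read from the data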;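 also: 0% = DMSO-treated cells and 100% = wells with medium but no cells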
697 NFkB inh = inhibitors of the PMA/ionomycin-induced NF-kB reporter in 697 B cells | 697 B-cell NF-kB luciferase reporter, 16 h | AID 435022 | 330,000 tested, 0.33% active | inhibition, % at 4 µM; in the data active = inhibition above about 35%
Shn3 3UTR inh = reduces Shn3 3'UTR luciferase signal in osteoblasts | AID 588674 | Clone20 osteoblast Shn3 3'UTR firefly luciferase, 24 h | inhibition, % at 12.5 µM | 360,000 tested, 0.52% active;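 active = mean inhibition of at least 75% with every replicate also reaching 75%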;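 also: 0% = median of neutral control wells and 100% = pilot-screen positive control compound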
MITF TRPM1 inh = MITF TRPM1 promoter inhibition in SK-MEL-5 cells | SK-MEL-5 TRPM1 promoter luciferase, 24 h | inhibition, % at 12.5 µM | 330,000 tested, 0.83% active | AID 488899;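 active = mean inhibition across replicates of 60% or more, whatever share of single replicates reaches that level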
Jurkat NFkB inh = inhibitors of the PMA/ionomycin-induced NF-kB reporter in Jurkat cells; PMA/ionomycin-induced NF-kB luciferase reporter, luminescence; inhibition, % at 4 µM; 330,000 tested, 0.53% active; in the data active = inhibition above about 50%
EBV LMP1 NFkB = inhibitors of Epstein-Barr LMP1-induced NF-kappaB reporter. 350,000 tested, 0.69% active. AID 504558. LMP1-induced NF-kappaB luciferase reporter cells, luminescence. inhibition, % at 12.5 µM; in the data active = inhibition above about 41%;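 also: 0% = neutral control wells and 100% = reference inhibitor control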
697 NFkB conf = inhibitors of the PMA/ionomycin-induced NF-kB reporter in 697 B cells, retest; shares compounds with 697 NFkB inh; 697 B-cell NF-kB luciferase, 16 h; inhibition, % at 4 µM; 2,000 tested, 35% active; in the data active = inhibition mostly above about 28%, no sharp cut-off; inactive = mostly below about 22%
Numbers without * were called inactive; i = inactive; x = no result given.

SMILES | Gli-Sufu antag | 697 NFkB inh | Shn3 3UTR inh | MITF TRPM1 inh | Jurkat NFkB inh | EBV LMP1 NFkB | 697 NFkB conf
COc1cc(OC)cc(C(=O)N2CCN(c3ncccn3)CC2)c1 | 8 | 13 | -2 | 4 | -8 | 2 | x
O=C(Nc1nc2c(Br)cc(Br)cc2c(=O)s1)c1ccco1 | 10 | 36* | x | -9 | 15 | -4 | 37*
Cc1ccnc(NC(=O)CSc2ccc3c(c2)OCCO3)c1 | -9 | -6 | -33 | -66 | -31 | -11 | x
c1ccc(Nc2ccccc2)cc1 | -4 | 10 | -4 | 4 | 2 | -1 | x
O=C(CCCc1ccccc1)c1ccc2c(c1)OCCO2 | 40 | -270 | 52 | 77* | 42 | 61* | -210
COc1cc(OC)c(OC)cc1CN1CCc2ccccc2C1 | 9 | -14 | 24 | -5 | -3 | 1 | x
Cc1c(Cc2ccccc2)c(=O)oc2c(C)c(OCC(=O)NCC3CCC(C(=O)O)CC3)ccc12 (stereo not drawn) | -14 | 39* | -3 | 0 | -11 | -13 | 27
COc1cc(CNCCc2c[nH]c3ccccc23)ccc1OCc1ccccc1F | -5 | -11 | 16 | 2 | -11 | 12 | x
COc1ccc(C2CC=C(C(C)=O)CN2S(=O)(=O)c2ccc(C)cc2)cc1 (stereo not drawn) | x | x | 2 | x | x | x | x
O=C(Nc1ccc2c(c1)OCCO2)c1cc2sccc2n1Cc1ccccc1 | -24 | -102 | 37 | -10 | -15 | -5 | x
CCC(C)NC(=O)Nc1ccccc1F (stereo not drawn) | 7 | 7 | 0 | -2 | 4 | 5 | x
Cc1cc(C)n(-c2nc3ccccc3nc2N2CCN(S(=O)(=O)c3cccc(C#N)c3)CC2)n1 | 26 | 0 | -10 | 12 | 3 | -1 | x
CC(C)c1ccc(S(=O)(=O)N2CCN(C(C)C(=O)Nc3ccccc3-c3ccccc3)CC2)cc1 (stereo not drawn) | 24 | 35* | 34 | -1 | 15 | -8 | 15
COc1ccc(OCc2cccc(C(=O)NN)c2)cc1 | -155 | 68* | 21 | 50 | 6 | 62* | 29*
COc1cc(-c2cc(-c3nnco3)c3ccccc3n2)cc(OC)c1OC | 26 | 41* | -8 | -9 | 0 | -1 | 9
COc1cc(CN(C2CCCCC2C)S(=O)(=O)c2ccc(S(=O)(=O)NC3CC3)cc2)cc(OC)c1OC (stereo not drawn) | 15 | 36* | 16 | -7 | -7 | -3 | -1
CC(C)C(=O)Nc1ccc(NC(=O)c2ccc3c(c2)OCO3)cc1 | 3 | 50* | -19 | -3 | -12 | -2 | 43*
Cc1cccc(-c2ccc3ncnc(NCc4cccnc4)c3c2)c1 | 3 | -18 | 23 | 12 | 36 | -9 | x
COC(=O)c1cc(-c2ccc3c(c2)OCO3)nc2ccccc12 | -9 | -5 | 3 | -6 | 3 | -5 | x
O=C(Nc1nnc(SCC(=O)N2CCCc3ccccc32)s1)c1cccc2ccccc12 | -11 | 6 | 15 | -6 | -7 | 1 | x
CCCCN(C(=O)Cn1nnc2ccccc21)C(C(=O)NCCOC)c1ccc(OC)cc1OC (stereo not drawn) | 2 | -9 | 8 | 10 | -5 | -1 | x
Cc1ccc(Sc2cc(NCCCO)c([N+](=O)[O-])c3nonc23)cc1 | -6 | 46* | -14 | 13 | -9 | 14 | 44*
Cc1ccc(S(=O)(=O)C(CNC(=O)C(C)C)c2cccs2)cc1 (stereo not drawn) | -2 | -6 | -5 | 7 | 6 | -2 | x
CCOc1cc(/C=C2\CCC/C(=C\c3cc(Cl)c(O)c(OCC)c3)C2=O)cc(Cl)c1O | -8 | -378 | 70 | 72* | 22 | -37 | -159
CO[C@H]1CC[C@@]2(C)[C@@H](CC[C@@H]3[C@@H]2CC[C@@]2(C)[C@H]3C[C@H](C(=O)O)O[C@]23CCCO3)C1 | -5 | 2 | -30 | -9 | x | -3 | x
SMILES | Gli-Sufu antag | 697 NFkB inh | Shn3 3UTR inh | MITF TRPM1 inh | Jurkat NFkB inh | EBV LMP1 NFkB | 697 NFkB conf
COc1ccc(NC(=O)C2Cc3ccccc3O/C2=N\O)cc1 (stereo not drawn) | -19 | x | -41 | -82 | x | -10 | x
Cc1ccccc1-c1cc(C(=O)Nc2sc(C(=O)OC(C)C)c(C)c2C#N)c2ccccc2n1 | 25 | 37* | 71 | 43 | 16 | 32 | 43*
Cc1cc(C)c2nc(NC(=O)[C@@H](NC(=O)c3cccc(S(=O)(=O)N4CCOCC4)c3)C(C)C)sc2c1 | 1 | 54* | 6 | 41 | 10 | 7 | 54*
CCCCC(=O)Nc1ccc(C(=O)NNC(=O)c2cccs2)cc1 | 0 | 9 | 5 | -5 | 1 | 3 | x
COC(=O)c1sccc1NC(=O)c1ccccc1Br | -3 | 6 | 28 | -14 | 19 | -2 | x
COc1ccc(CCC(C)Nc2cccc(C)c2)cc1 (stereo not drawn) | 5 | 4 | -16 | -6 | -5 | 11 | x
CCOCCCNc1nc2c(C)cccn2c(=O)c1/C=C1\SC(=S)N(C(C)CC)C1=O (stereo not drawn) | -1 | 37* | x | 1 | 6 | 13 | 32*
COc1ccc2c(-c3cnc(N4CCOCC4)nc3)c(-c3ccc(S(C)(=O)=O)cc3)sc2c1 | 5 | 13 | 5 | -6 | 0 | -7 | x
Cc1cc(C)c2nc(NC(=O)c3ccco3)sc2c1 | -139 | -298 | -41 | -24 | -135 | -42 | -406
Cc1ccc(C(c2sc3nc(C)nn3c2O)N2CC(C)OC(C)C2)cc1 (stereo not drawn) | 3 | -3 | -8 | 4 | -5 | 3 | x
CC(C(=O)Nc1ccccc1-c1ccccc1)N1CCN(S(=O)(=O)c2ccccc2)CC1 (stereo not drawn) | 9 | 11 | 9 | -9 | 2 | -10 | x
COc1ccccc1Nc1nc(N)nc(CCl)n1 | 5 | 8 | -13 | 9 | 7 | -6 | x
COC(=O)c1c(-c2ccccc2)c(-c2ccccc2)nn(C)c1=O | -5 | 9 | -4 | 3 | 2 | 3 | x
O=C(N/N=C/C(Br)=C\c1ccccc1)c1n[nH]c2c1CCC2 | 10 | i | 19 | -2 | 39 | -44 | -472
CCCCSc1nc(O)cc(=O)n1CC | 21 | -4 | -3 | 9 | -7 | -1 | x
Cc1ccc(/C=N/Nc2ccc(Cl)c(C(=O)O)c2)s1 | -105 | -298 | -97 | 12 | -107 | -52 | -39
Cc1cc2ncn(CC(O)COC3CCCCC3)c2cc1C (stereo not drawn) | -1 | -20 | 22 | 6 | -6 | -1 | x
NC(=O)c1cc([N+](=O)[O-])ccc1NCc1ccc(O)cc1 | 27 | 37* | 11 | -15 | 19 | -14 | 10
COc1ccc(Cn2c(C3CC3)nc3ccc(NC(=O)c4cccnc4)cc3c2=O)cc1 | -23 | -88 | -22 | -36 | -2 | -10 | x

From PubChem BioAssay
